37 compounds from PubChem BioAssay can be followed below.

The source made the active and inactive calls. Unless noted, how the calls were made is not given here.

Assay [1] is described as follows: blood-stage malaria parasite viability loss – strain 3D7, DAPI fluorescence, 100 nL, primary screen (AID 1184).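 Further: parasites grown inside human red blood cells in medium with human serum.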 As to conditions: P. falciparum 3D7 growth, 3 d, higher = more signal.
The target in assay [2] is Homeobox protein Hox-A13 (Mus musculus) (UniProt Q62424). Nature of the assay: disruptors of Hoxa13 oligonucleotide interaction – biochemical, fluorescence polarization, labeled oligonucleotide, primary screen (AID 1185). As to conditions: Hoxa13:DNA binding, 15 min, higher = more signal, called active from +8 up or from −8 down. On the technique in general: Fluorescence polarisation rises when a labelled molecule tumbles more slowly, as on binding a larger partner.

Assay [3] in a line: blockers of DNA damage checkpoint Chk1 activation – imaging, HeLa, hydroxyurea, phospho-Chk1 antibody, percent positive cells, primary screen (AID 1186). Particulars: hydroxyurea-induced phospho-Chk1 immunofluorescence imaging, higher = more signal.
A short description of assay [4]: blockers of DNA damage checkpoint Chk1 activation – imaging, HeLa, hydroxyurea, phospho-Chk1 nuclear intensity, primary screen (AID 1187). Further: test concentration not given here. As to conditions: hydroxyurea-induced phospho-Chk1 immunofluorescence imaging, higher = more signal.

Sequence of Homeobox protein Hox-A13 (Mus musculus) (Q62424 whole entry, looked up): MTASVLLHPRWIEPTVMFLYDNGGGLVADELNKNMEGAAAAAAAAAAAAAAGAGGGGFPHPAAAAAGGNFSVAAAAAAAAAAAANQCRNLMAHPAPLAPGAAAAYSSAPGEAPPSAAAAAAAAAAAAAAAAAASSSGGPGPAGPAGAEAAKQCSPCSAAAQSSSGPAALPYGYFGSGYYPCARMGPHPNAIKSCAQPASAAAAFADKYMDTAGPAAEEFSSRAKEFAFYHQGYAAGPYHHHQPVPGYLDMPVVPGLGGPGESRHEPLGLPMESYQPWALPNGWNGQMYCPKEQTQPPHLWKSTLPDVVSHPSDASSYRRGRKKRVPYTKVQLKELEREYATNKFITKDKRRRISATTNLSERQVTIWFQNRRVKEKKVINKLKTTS

For the compound `C[N+](C)(C)CCCC[C@@H]1NC(=O)[C@H]2C[C@@H](C(=O)NCCCCCN)[C@@H](c3cccc(OCCO)c3)N2C1=O`, the z-score was -1.09 in assay [1], -2.19 (inactive) in assay [2], 0.287 (inactive) in assay [3] and 0.7 (inactive) in assay [4].
The like results for `COCCCNC(=O)[C@@]1(CCS(=O)(=O)c2ccccc2)N=C(c2ccc(OCCCO)cc2)O[C@H]1c1ccccc1CN=[N+]=[N-]` were, in that order, -2.68, -1.88 (inactive), -1.07 (inactive) and -1.61 (inactive).
Consider `CN1C=C(C(=O)OCCS(C)(=O)=O)C(C(=O)OCCS(C)(=O)=O)=CC(CCCO)=CC1c1cccs1` (stereo not drawn), for which the z-score was -0.654 in assay [1], -5.5 (inactive) in assay [2], -0.084 (inactive) in assay [3] and -0.389 (inactive) in assay [4].
On to `COC(=O)C1=CC(CCCO)=CC(C2CC2)N(Cc2cc3c(cc2Br)OCO3)C=C1C(=O)OC` (stereo not drawn), for which the z-score is -0.963 in assay [1], -4.63 (inactive) in assay [2], -0.203 (inactive) in assay [3] and -0.201 (inactive) in assay [4].
The like results for `C/C=C/[C@@H](CCn1cc(CCO[Si](C(C)C)(C(C)C)C(C)C)nn1)[Si](C)(C)c1ccc(OC)cc1` were, in that order, -0.84, -5.56 (inactive), -0.233 (inactive) and 0.122 (inactive).
The like results for `C=C[C@H](OC)[C@@H](OC(=O)Nc1ccc(OC)cc1)c1ccc(OC)c(O)c1` were, in that order, -0.294, -2.75 (inactive), 0.0254 (inactive) and 0.471 (inactive).
Take `COC(=O)[C@@]1(CCC(=O)OC(C)(C)C)COC(c2ccc(OCCCO)cc2)=N1`: the z-score is -0.478 in assay [1], -2.57 (inactive) in assay [2], -0.14 (inactive) in assay [3] and 0.264 (inactive) in assay [4].
The like results for `O=C(N1CCCCC1)[C@@]1(Cc2ccccc2)N=C(c2ccc(OCCCO)cc2)O[C@H]1c1ccccc1` were, in that order, -2.18, -3.68 (inactive), -1.29 (inactive) and -1.55 (inactive).
The like results for `Cc1ccc(N2C(=O)c3ccccc3[C@](C)(C(=O)NC3CC3)[C@@H]2c2ccc(CO)cc2)nc1` were, in that order, 0.202, -1.18 (inactive), -0.0797 (inactive) and 0.24 (inactive).
The like results for `[N-]=[N+]=NCc1ccccc1C[C@@]1(C(=O)O)N=C(c2ccc(OCCCO)cc2)O[C@@H]1c1ccccc1` were, in that order, -0.455, -5.05 (inactive), 0.0912 (inactive) and 0.429 (inactive).
In the case of `C=CCC(OC(C)=O)[C@@H]1[C@@H](N(Cc2cc3ccccc3o2)C(=O)c2ccc(-c3ccccc3)cc2)c2cc(OCCCO)ccc2N1C(=O)c1ccc(-c2ccccc2)cc1` (stereo partly drawn), the z-score in assay [1] is -1.63; in assay [2], -0.639 (inactive); in assay [3], -0.604 (inactive); in assay [4], -0.195 (inactive).
The like results for `COc1ccc([Si](C)(C)[C@@H]2[C@@H](CC(=O)N3CCC[C@H]3CO)O[C@]3(C(=O)N(Cc4ccc(N5CCC5=O)cc4)c4ccccc43)[C@H]2C)cc1` were, in that order, -0.0482, -2.83 (inactive), -0.245 (inactive) and 0.476 (inactive).
The like results for `CC(C)C[C@@H]1NC(=O)[C@H]2C[C@@H](C(=O)NCCCC[N+](C)(C)C)[C@@H](c3cccc(OCCO)c3)N2C1=O` were, in that order, 1, -2.24 (inactive), 0.656 (inactive) and 0.824 (inactive).
Turning to `COc1c(C)cc(-c2cc3c(c(CCc4ccccc4)n2)[Si](C(C)C)(C(C)C)OC3)cc1C`, the z-score in assay [1] was -0.633; in assay [2] it was -0.207 (inactive); in assay [3], -0.666 (inactive); in assay [4], -0.461 (inactive).
The like results for `C=C(/C(=C/C[C@H](OC(C)=O)c1cccc(OCCO)c1)c1cc(C(=O)OC)ccc1OC)C(C)C` were, in that order, -1.79, -4.34 (inactive), 0.209 (inactive) and 0.641 (inactive).
Turning to `O=C1c2ccccc2[C@](Cc2ccccc2I)(C(=O)O)[C@H](c2ccc(CO)cc2)N1Cc1ccccc1Cl`, the z-score in assay [1] was 0.303; in assay [2], -4.18 (inactive); in assay [3], -0.679 (inactive); in assay [4], -0.559 (inactive).
The like results for `CC(C)[Si](C#C[Si](C(C)C)(C(C)C)C(C)C)(O[C@H](C)c1cn([C@H](C)c2ccccc2)nn1)C(C)C` were, in that order, -0.628, -0.0303 (inactive), -0.0899 (inactive) and 0.346 (inactive).
The like results for `O=C(NC1CC1)[C@@H]1c2ccccc2C(=O)N(Cc2ccccc2C(F)(F)F)[C@H]1c1ccc(CO)cc1` were, in that order, -0.358, -1.7 (inactive), -0.14 (inactive) and 0.177 (inactive).
The like results for `COCCCN1C(=O)[C@@]2(Cc3ccccc31)c1ccccc1C(=O)N(Cc1ccccc1Cl)[C@H]2c1ccc(CO)cc1` were, in that order, -0.7, -0.759 (inactive), -0.83 (inactive) and -0.981 (inactive).
As for `CC(C)N1CC=CC23O[C@@H]4/C=C\CCCOC(=O)C4[C@H]2C(=O)N(CCCO)[C@@H]3C1=O` (stereo partly drawn), the z-score is -0.723 in assay [1], -4.49 (inactive) in assay [2], -0.235 (inactive) in assay [3] and 0.101 (inactive) in assay [4].
The like results for `NCCCCCCNC(=O)[C@@H]1C[C@@H]2C(=O)N[C@@H](Cc3ccccc3)C(=O)N2[C@@H]1c1ccc(O)cc1` were, in that order, -0.18, -1.74 (inactive), 1 (inactive) and 0.982 (inactive).
The like results for `CCOC(=O)C[C@H]1[C@H](OC(=O)c2ccc(-c3ccccc3)cc2)[C@@H](NC(=O)c2ccccc2)c2cc(OCCCO)ccc2N1C(=O)c1ccccc1` were, in that order, -1.21, -0.959 (inactive), -1.04 (inactive) and -0.361 (inactive).
With `C=C(CCCC)/C(=C/C[C@H](OC(=O)c1ccncc1)c1ccc(CO)o1)c1cnc2ccccc2c1`, the z-score in assay [1] is -0.209; in assay [2] it was -4.76 (inactive); in assay [3] it was -0.762 (inactive); in assay [4], -0.937 (inactive).
The like results for `COc1ccc([Si](C)(C)[C@H]2[C@H](CCO)O[C@@]3(C(=O)N(Cc4ccc(N5C(=O)c6cccc7cccc5c67)cc4)c4ccccc43)[C@@H]2C)cc1` were, in that order, -1.23, -0.82 (inactive), -1.48 (inactive) and -1.39 (inactive).
The like results for `Cc1ccc(S[C@]2(C(=O)NCCN3CCOCC3)CC(=O)N(Cc3cc(C(F)(F)F)cc(C(F)(F)F)c3)[C@@H]2c2ccc(CO)cc2)cc1` were, in that order, -0.578, -1.78 (inactive), -0.999 (inactive) and -2.03 (inactive).
The like results for `CC(C)C(=C=CC[C@H](O)c1ccc(OCCO)cc1)C[C@H](O)COCc1ccccc1` were, in that order, -2.65, -4.06 (inactive), -0.0011 (inactive) and 0.313 (inactive).
As to `COCCOC(=O)N1C(=O)[C@@]2(c3cc(C#CC4(O)CCCCCC4)ccc31)[C@H](c1ccccc1OCCO)N1[C@H](c3ccccc3)[C@H](c3ccccc3)OC(=O)[C@H]1[C@@H]2C(=O)Nc1nc2ccccc2s1`, the z-score in assay [1] is -1.67; in assay [2], 4.08 (inactive); in assay [3], -0.201 (inactive); in assay [4], -0.38 (inactive).
The like results for `C=CCNC(=O)[C@H]1[C@@H]2C(=O)O[C@@H](c3ccccc3)[C@@H](c3ccccc3)N2[C@@H](c2ccccc2OCCO)[C@]12C(=O)N(C(=O)OCCOC)c1ccc(C#CCCO)cc12` were, in that order, -2.16, -1.2 (inactive), 0.051 (inactive) and -0.0745 (inactive).
The like results for `CC(C)(C)OC(=O)CC[C@@]12N=C(c3ccc(OCCCO)cc3)O[C@@H]1c1ccccc1N(Cc1ccccc1)C2=O` were, in that order, -2.19, -1.44 (inactive), -0.501 (inactive) and -0.284 (inactive).
`CCCCCN1CC=CC23O[C@@H]4/C=C\CCC(C)OC(=O)C4[C@H]2C(=O)N(CCCO)[C@@H]3C1=O` (stereo partly drawn): the z-score in assay [1] was -0.186; in assay [2], -3.86 (inactive); in assay [3] it was -0.183 (inactive); in assay [4], 0.0885 (inactive).
The like results for `CCCC[C@@H](O)C1=C(C)C[C@H]2C(=O)N(C)C(=O)[C@H]2[C@H]1CO` were, in that order, -1.46, -3.63 (inactive), -0.425 (inactive) and -0.185 (inactive).
Regarding `CCCNC(=O)[C@@H]1c2ccccc2C(=O)N(Cc2cc(C(F)(F)F)cc(C(F)(F)F)c2)[C@H]1c1ccc(CO)cc1`, the z-score was -1.64 in assay [1], -1.94 (inactive) in assay [2], -0.319 (inactive) in assay [3] and 0.0789 (inactive) in assay [4].
The like results for `COc1ccc(C(=O)Nc2cccc(CN3C(=O)[C@@]4(O[C@@H](CCO)[C@H]([Si](C)(C)c5ccc(OC)cc5)[C@H]4C)c4ccccc43)c2)cc1` were, in that order, -2.7, -2.09 (inactive), -1.08 (inactive) and -0.215 (inactive).
The like results for `CCOC(=O)C[C@H]1[C@H](OC(=O)c2ccc(C(=O)c3ccccc3)cc2)[C@@H](NC(=O)Cc2ccc(OC)cc2)c2cc(OCCCO)ccc2N1C(=O)Cc1ccc(OC)cc1` were, in that order, -0.283, -2.01 (inactive), 0.0944 (inactive) and 0.0944 (inactive).
The like results for `C[C@@H](OCc1ccccc1)C1NC(=O)[C@@]23C(=O)N[C@@H](Cc4ccccc4)C2[C@H](C)[C@@]2(C)O[C@H]2C3/C=C/C/C=C\CNC(=O)[C@@H]2CCCN2C1=O` (stereo partly drawn) were, in that order, -2.58, -7.05 (inactive), 0.0938 (inactive) and 0.427 (inactive).
With `C=CCNC(=O)[C@@H]1[C@H]2C(=O)O[C@H](c3ccccc3)[C@H](c3ccccc3)N2[C@H](c2ccc(O)cc2)[C@@]12C(=O)Nc1ccc(C#Cc3ccc(OC)cc3)cc12`, the z-score is -0.107 in assay [1], 0.296 (inactive) in assay [2], -0.357 (inactive) in assay [3] and -0.426 (inactive) in assay [4].
With `COCCOC(=O)N1C(=O)[C@@]2(c3cc(C#CC4(O)CCCCCC4)ccc31)[C@H](C(=O)NC[C@H](O)c1ccccc1)[C@H]1C(=O)O[C@H](c3ccccc3)[C@H](c3ccccc3)N1[C@@H]2c1ccccc1OCCO`, the z-score in assay [1] is -2.11; in assay [2] it was -0.371 (inactive); in assay [3], 0.462 (inactive); in assay [4], 0.992 (inactive).
